The whole screen tested about 300,000 compounds, of which about 22,000 (7.3%) were called active. Roughly 2% stayed inconclusive and do not appear here. The sample as a whole holds a higher share of actives than the screen did. Unmarked numbers belong to inactive results. Rule as the data show it: active = activity score below about -60%; inconclusive = mostly about -28% to -61%; inactive = positive scores.

The nature of the test: Activators working through SNCA 5'UTR binding (MLPCN) (AID 1814). As to conditions: alpha-synuclein 5'UTR reporter, activators screen; active compounds read low; tested at 7.5 µM.
In the case of `CC(=O)Nc1ccccc1C(=O)C(=O)Nc1ccc(F)cc1`, the activity score is -64.9% (active). On to `CN(C)S(=O)(=O)c1ccc2oc(SCC(=O)Nc3ccccc3F)nc2c1`, for which the activity score was -147% (active). Turning to `CNC(=O)/C(C#N)=C/c1c(F)cccc1Cl`, the activity score was -73.3% (active). Consider `CSc1ccccc1NC(=O)c1cc(C2CC2)on1`, for which the activity score was -116% (active). With `O=C(Nc1cccc(Cl)c1)OCc1ccccn1`, the activity score was -131% (active). As for `Clc1ccc(-c2nnc(SCc3nc4ccccc4s3)o2)cc1`, the activity score is -162% (active). `O=C(Nc1ccc(N2CCOCC2)cc1)c1ccc(-c2ccccc2[N+](=O)[O-])o1`: the activity score is -107% (active). As to `C/C(=N\NC(=O)c1nc(C)cc(C)n1)c1ccccc1`, the activity score was -137% (active). On to `Nc1c(C(=O)c2cccs2)sc2nsc(SCCN3CCCCC3)c12`, for which the activity score is -213% (active).

Take `O=C1NC(c2ccncc2)Nc2sc3c(c21)CCCC3` (centres undefined): the activity score was -66.2% (active). For the compound `CCS(=O)(=O)Nc1ccc(C(=O)NCCSc2ccccc2)cc1`, the activity score was -92.6% (active). Turning to `COc1ccc(-c2nc3cc([N+](=O)[O-])ccc3o2)cc1OC`, the activity score is -65.4% (active). Consider `CCOc1ccc(NC(=O)Nc2cc(C)on2)cc1`, for which the activity score was -128% (active).

Regarding `CC(C)COC(=O)c1ccc(NC(=O)C2C3C=CC(C3)C2C(=O)O)cc1` (centres undefined), the activity score is -101% (active). Then `COc1ccc(NC(=O)c2c(C)oc3c2CCCC3)cc1`, with -64.6% (active). Regarding `CCC(C)Cn1c(O)cc2nn(-c3nc4ccccc4s3)c(=O)c-2c1C` (centres undefined), the activity score is 97.8%. `O=C(CNC(=O)c1ccc(F)cc1)c1ccccc1`: the activity score was -128% (active). In the case of `O=C(COc1ccc([N+](=O)[O-])cc1)Nc1ccc(N2CCCC2)cc1`, the activity score is -69.6% (active).

`COc1ccc(C(=NN)c2ccc(OC)cc2)cc1`: the activity score was -133% (active).

`COc1ccc(-n2cnc3cc(NCc4ccco4)ccc32)cc1`: the activity score was -126% (active). Then `CCOC(=O)c1[nH]c2c(c1C)C(=O)CC(c1ccc(N(C)C)cc1)C2` (centres undefined), with -105% (active); and `COc1cccc(NC(=S)NCc2ccccn2)c1`, with -101% (active); and `COc1ccc(-c2noc(-c3cccc(OC)c3OC)n2)cc1OC`, with -193% (active). The value for `CCOc1cc2[nH]c(=S)n(Cc3ccc(C(=O)N4CCN(C)CC4)cc3)c(=O)c2cc1OCC` was 86.1%. Then `COc1ccc(C(=O)Cc2cnn(-c3ccccc3)c2)c(O)c1`, with -147% (active).

Consider `O=C(Nc1ccccc1)c1ccc2c(c1)OCO2`, for which the activity score was -148% (active). As to `Cc1ccc(/C=N/NC(=O)CSc2nc3ccccc3o2)cc1`, the activity score is -108% (active). Then `COC(=O)c1sccc1NC(=S)Nc1ccc(C)cc1`, with -77.8% (active). Then `COc1ccc(NC(=O)c2sccc2SCC#N)cc1`, with -77.3% (active).

In the case of `C=CCn1c(SCC(N)=O)nnc1-c1cc2c(s1)CCC(CC)C2` (centres undefined), the activity score was -137% (active). Take `Cc1ccc(-c2csc(NC(=O)c3cccs3)n2)cc1`: the activity score was -239% (active). With `Cc1cccc(N2Cc3ccccc3C2=NC(=O)c2ccc(Cl)nc2)c1`, the activity score is -115% (active). Then `COc1cccc(NC(C)=[N+](C)CCNS(=O)(=O)c2ccc(Cl)cc2)c1`, with -156% (active). Regarding `O=C(NCCNc1ccccc1[N+](=O)[O-])c1ccccc1F`, the activity score is -168% (active). The value for `CCSc1nsc(NC(=O)Nc2cccc(C(C)=O)c2)n1` was -111% (active). The value for `O=C(Cn1ncc(N2CCCC2)c(Br)c1=O)c1ccc(Cl)cc1` was -92.2% (active); that for `O=C(Nc1ncc([N+](=O)[O-])s1)C1COc2ccccc2O1` (centres undefined) was -93.3% (active).

Turning to `CCN(CC)S(=O)(=O)c1ccc(-c2cn3ccc(C)cc3n2)cc1`, the activity score was -169% (active). Turning to `COc1ccc(NC(=O)CCS(=O)(=O)c2cc3c(cc2Cl)NC(=O)CO3)cc1OC`, the activity score was -91.8% (active). The value for `COc1ccc(-c2csc(NC3OC(=O)c4ccccc43)n2)cc1` (centres undefined) was -114% (active); that for `Oc1ccccc1CNc1ncc(Br)cc1Br` was -62.4% (active); that for `COc1cccc(/C(C)=N/Nc2ncc(Cl)cc2Cl)c1` was -119% (active).

As to `CCOC(=O)N1CCN(S(=O)(=O)c2ccc(C(=O)Nc3ccc(F)cc3F)cc2)CC1`, the activity score is 69.5%. Turning to `Cc1cc(OCc2cc(C(=O)NCc3cc(C(C)C)no3)no2)cc(C)c1Cl`, the activity score was -135% (active). Consider `COc1ccc(/C=C/C(=O)Nc2cccnc2)cc1OC`, for which the activity score was -72.4% (active). For `COc1cccc(-c2nn(-c3ccccc3)cc2/C=C(\C#N)C(=O)NCCCn2ccnc2)c1`, the activity score was -65.4% (active). With `C=CCSc1nnc(NC(=O)c2ccc(NC(C)=O)cc2)s1`, the activity score is -64.4% (active). The value for `CCCCCCOC(=O)NCC(O)c1ccccc1` (centres undefined) was -126% (active); that for `Cc1nc(-c2ccccc2)sc1C1(C)CC(c2cccnc2)=NO1` (centres undefined) was -91.2% (active); that for `COc1ccccc1-c1nnc(SCC(=O)Nc2ccccc2)o1` was -187% (active). The value for `O=C(CC1CCCCC1)NCc1ccc(F)cc1` was -72.4% (active).

In the case of `COc1ccc(CNc2ccc3c(c2)CCC3)cc1OC`, the activity score is -177% (active). As for `CCCc1cc(C(=O)Nc2ccc(C(=O)OC)cc2)cs1`, the activity score was -74% (active). Then `[O-][n+]1onc2c1CCc1[nH]c(-c3ccccc3)nc1-2`, with -130% (active). Turning to `CCCCSc1nc2ccccc2[nH]1`, the activity score is -86.8% (active).

`O=C(Nc1nc(-c2ccc3c(c2)OCO3)cs1)c1ccncc1`: the activity score is -99.5% (active). As for `COc1ccc(OCC(=O)Nc2cc(C)c(Cl)cc2OC)c([N+](=O)[O-])c1`, the activity score is -102% (active). Regarding `COc1ccc(-c2cn(-c3ccc(OC)cc3)c(=S)[nH]2)cc1`, the activity score is -129% (active).

Consider `O=C(NC(=S)Nc1cccc(-c2ccc(CO)o2)c1)c1cccs1`, for which the activity score is -80.9% (active). For `C=CCNC(=O)c1cc(-c2ccccc2O)on1`, the activity score was -65.4% (active). In the case of `CCOC(=O)/C(C#N)=C/c1ccc(OCC(=O)Nc2ccccc2)c(OC)c1`, the activity score is -119% (active). For the compound `CCC(=C/c1sc2ccc3ccccc3c2[n+]1C)/C=C1\Sc2ccc3ccccc3c2N1C`, the activity score is -122% (active). Turning to `CCc1ccc2nc3sc(C(=O)Nc4nnc(CC)s4)c(N)c3cc2c1`, the activity score is -71.1% (active).

Regarding `O=C(Nc1ccccc1)c1cc2ccccc2[nH]1`, the activity score was -180% (active). As to `COc1ccc(-c2noc(-c3ccc(C)cc3)n2)cc1`, the activity score was -153% (active). The value for `Oc1c(Br)cccc1/C=N/Nc1c(F)c(F)c(F)c(F)c1F` was -72.3% (active); that for `CCOC(=O)c1cccc(NC(=O)c2ccc(F)cc2F)c1` was -127% (active); that for `CC(C)(C)c1csc(NC2=NS(=O)(=O)c3ccccc32)n1` was -127% (active).

Regarding `CC(C)(C)C(=O)Nc1ccc(C(=O)N/N=C/c2ccccc2OC(=O)c2ccc(Cl)cc2Cl)cc1`, the activity score was 65.2%. On to `O=C(c1cc(-c2ccc(Cl)cc2)on1)N1CCN(c2ccccc2)CC1`, for which the activity score is -113% (active). Consider `CC(C)CNC(=S)NC(=O)c1ccc(Cl)cc1`, for which the activity score was -111% (active). The value for `Cc1cc(Cl)ccc1OCc1nc(-c2ccncc2)no1` was -162% (active); that for `Cc1ccc(NN=C2C(=O)OC(C)(C)OC2=O)c(C)c1` was -140% (active).

`CC(C)=CCc1c(O)c(CC=C(C)C)c2occ(-c3ccc(O)cc3)c(=O)c2c1O`: the activity score was -75.6% (active). As for `Cc1ccc(N/N=C2\COC(C)(C)CC2=O)cc1`, the activity score was -141% (active).

As for `COc1ccc(OCc2cc(C(=O)N3CCCC3)no2)c2ccccc12`, the activity score is -148% (active). As for `CCCCNc1ccc(C(=O)Nc2cccc(C)n2)cc1[N+](=O)[O-]`, the activity score is -102% (active). The value for `O=c1oc2cc(O)ccc2cc1-c1ccc(F)cc1` was -115% (active). The value for `COc1ccc(OCc2ccc(-c3nc4ccccc4c(=O)n3N)o2)cc1` was -143% (active); that for `Cc1ccc(-c2nc(-c3ccncc3)no2)c(C)c1` was -108% (active). The value for `CCCOc1cccc(C(=O)Nc2nnn(CCC)n2)c1` was -87.6% (active); that for `C/C(=N\Nc1nc2ccccc2[nH]1)c1cccs1` was -116% (active). In the case of `CN(c1cccc(NC(=O)Nc2ccc(Cl)cc2)c1)S(C)(=O)=O`, the activity score is -112% (active).

With `CCc1ccc(Oc2coc3cc(OC(=O)c4cc5ccccc5oc4=O)ccc3c2=O)cc1`, the activity score was -67% (active). For `CCCc1ccc(-c2csc(NC(=O)Cc3cccs3)n2)cc1`, the activity score is -66.4% (active).

Turning to `Cc1ccc(-n2nc3ccc(NC(=O)/C=C/c4ccco4)cc3n2)cc1C`, the activity score was -154% (active).

Regarding `CC(C)c1cc(C(=O)N/N=C/C(Br)=C/c2ccccc2)n[nH]1`, the activity score is -105% (active).

In the case of `O=C(Nc1cccc(Cl)c1)Nc1ccccc1NS(=O)(=O)c1cccs1`, the activity score is -81.4% (active). Turning to `CCCOc1ccc(C(=O)C(CCC(CNCC)C(=O)c2ccc(OCCC)cc2)CNCC)cc1` (centres undefined), the activity score is 107%. Then `Cc1cccc(NC(=O)c2nc(S(=O)(=O)Cc3ccccc3)ncc2Cl)c1`, with 84.8%; and `CC[C@]1(O)C[C@@H]2CN(CCc3c([nH]c4ccccc34)[C@@](C(=O)OC)(c3cc4c(cc3OC)N(C)[C@H]3[C@@](O)(C(=O)OC)[C@H](OC(C)=O)[C@]5(CC)C=CCN6CC[C@]43[C@@H]65)C2)C1`, with 77.2%. The value for `COc1ccccc1Nc1ncnc2c1oc1ccccc12` was -147% (active); that for `O=C(COc1ccc(Cl)cc1)Nc1ccccc1CO` was -81.1% (active); that for `O=[N+]([O-])/C=C/c1ccc2c(ccn2Cc2ccccc2)c1` was 84.5%. Then `O=C(Nc1ccc(Cl)cn1)Nc1cccs1`, with -78.6% (active).

Take `CCn1nnnc1SCC(=O)c1ccc(C)cc1C`: the activity score is -81% (active). With `Fc1ccccc1COc1cccc2cccnc12`, the activity score is -134% (active). For the compound `COc1ccc(-c2csc(NC(=O)COC(=O)Cc3ccc(Cl)cc3Cl)n2)cc1`, the activity score was -99.4% (active). Regarding `COc1ccc(-c2csc(NC(=O)COC(=O)c3ccc(Br)o3)n2)cc1`, the activity score was -106% (active). Then `Cc1n[nH]c(C)c1S(=O)(=O)N1CCCC(C(=O)Nc2ccc(Br)cc2)C1` (centres undefined), with -116% (active). On to `COc1ccc(NC(=O)c2ccc(OC)cc2)cc1`, for which the activity score was -63% (active). On to `CN(C)c1nc(=Nc2cccc(Cl)c2)ss1`, for which the activity score was -64.3% (active).

For `N/C(=N\OC(=O)Cc1ccc([N+](=O)[O-])cc1)c1ccccn1`, the activity score is -161% (active). Turning to `Brc1ccc2nc(N3CCCC3)sc2c1`, the activity score was -105% (active).

Values taken from PubChem BioAssay AID1814 (Broad Institute, 2009).
